The nature of assay [1]: qHTS assay to identify small molecule antagonists of the glucocorticoid receptor (GR) signaling pathway - cell viability counter screen (AID 720693). Note: nearly all actives have a fitted effect of over 55% in size.
The nature of assay [2]: qHTS assay for identifying genotoxic compounds that show differential cytotoxicity against isogenic chicken DT40 cell lines with known DNA damage response pathways - wild type cell line (AID 743012). Note: nearly all actives have a fitted effect of over 60% in size. Note: potency is the fitted concentration of half-maximal effect. In outline: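 Cytotoxicity in repair-proficient parental chicken DT40 cells serves as the comparator for Rad54/Ku70- and Rev3-deficient lines. Cells were exposed to compounds for 40 h at 37 C/5% CO2, and ATP-based luminescence (CellTiter-Glo) measured viability.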

A short description of assay [3]: qHTS assay for identifying genotoxic compounds that show differential cytotoxicity against isogenic chicken DT40 cell lines with known DNA damage response pathways - Rev3 mutant cell line (AID 743014). Note: nearly all actives have a fitted effect of over 55% in size. Note: potency is the fitted concentration of half-maximal effect.
The nature of assay [4]: qHTS assay for identifying genotoxic compounds that show differential cytotoxicity against isogenic chicken DT40 cell lines with known DNA damage response pathways - Rad54/Ku70 mutant cell line (AID 743015). Note: nearly all actives have a fitted effect of over 60% in size. Note: potency is the fitted concentration of half-maximal effect.
Assay [5] in a line: qHTS assay to identify small molecule antagonists of the androgen receptor (AR) signaling pathway - cell viability counter screen (AID 743033; note: nearly all actives have a fitted effect of over 45% in size).
For assay [6], the target named is Androgen receptor (Homo sapiens) (UniProt P10275). The experiment in a line: qHTS assay to identify small molecule agonists of the androgen receptor (AR) signaling pathway (AID 743036; active = well fitted activation curve with a large enough effect in the signal ratio in the repeat runs, with a control signal flat, not every such curve was filed as active; the % refers to the signal ratio). In short, it runs like this:
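AR-UAS-bla HEK293 cells, plated 4 h before dosing, were treated with compound for 16 h at 37C. beta-Lactamase reporter read after 2 h with LiveBLAzer B/G FRET substrate at room temperature.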

The target is the same in assay [7]. The experiment in a line: qHTS assay to identify small molecule agonists of the androgen receptor (AR) signaling pathway using the MDA cell line (AID 743040; note: nearly all actives have a fitted effect of over 20% in size; note: potency is the fitted concentration of half-maximal effect). In short, it runs like this: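 Cell-based luciferase reporter: MDA-kb2, MMTV promoter (AR + GR response elements). 16 h compound exposure at 37C; ONE-Glo, 30 min RT, luminescence.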
Assay [8] is described as follows: qHTS assay to identify small molecule antagonists of the androgen receptor (AR) signaling pathway using the MDA cell line - cell viability counter screen (AID 743041; note: nearly all actives have a fitted effect of over 45% in size). In outline: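 In this qHTS counter assay, fluorescence intensity after CellTiter-Fluor addition indicated viability of MDA-kb2 AR-luc cells given compounds and R1881 for 16 h at 37C.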
The target in assay [9] is Androgen receptor (Homo sapiens) (UniProt P10275). The assay is described as follows: qHTS assay to identify small molecule antagonists of the androgen receptor (AR) signaling pathway using the MDA cell line (AID 743042; note: nearly all actives have a fitted effect of over 55% in size). In short, it runs like this:
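MDA-kb2 cells (human breast carcinoma, stably carrying an MMTV-luciferase reporter responsive to AR and GR) were plated at 3,000 cells/well and preincubated 5 hr at 37C, then given compound plus R1881 agonist for 16 h. ONE-Glo luminescence was read.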

The nature of assay [10]: qHTS assay to identify small molecule antagonists of the thyroid receptor (TR) signaling pathway - cell viability counter screen (AID 743064). Note: nearly all actives have a fitted effect of over 50% in size. Note: potency is the fitted concentration of half-maximal effect. In short, it runs like this:
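GH3.TRE-Luc rat pituitary cells dosed after 4 hr plating, co-stimulated with T3 at 1 nM final, incubated 23.5 h at 37 C. Viability measured in the same wells by CellTiter-Fluor fluorescence after 30 min further at 37 C.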

Assay [11] has as its system thyroid hormone receptor (rat, GH3 cells). The experiment in a line: qHTS assay to identify small molecule agonists of the thyroid receptor (TR) signaling pathway (AID 743066; calls by dose curve).
Assay [12] deals with Estrogen receptor (Homo sapiens) (UniProt P03372). The assay is described as follows: qHTS assay to identify small molecule antagonists of the estrogen receptor alpha (ER-alpha) signaling pathway (AID 743069; active = well fitted curve in the direction sought with a large enough effect in the signal ratio in the repeat runs, not every such curve was filed as active; the % refers to the signal ratio). In short, it runs like this:
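A 17beta-estradiol challenge was applied right after compound transfer to ER-alpha-UAS-bla HEK293 cells previously kept in charcoal-stripped serum. Plates stood 18 hr at 37C and 5% CO2; fluorescence was read following 2 hr FRET substrate loading at room temperature.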

A short description of assay [13]: qHTS assay to identify small molecule antagonists of the estrogen receptor alpha (ER-alpha) signaling pathway - cell viability counter screen (AID 743074; calls by dose curve;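 note: HEK293 cells carrying ER-alpha-UAS-bla reporter stimulated with 17beta-estradiol; nearly all actives have a fitted effect of over 45% in size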).
For assay [14], the target named is Estrogen receptor (Homo sapiens) (UniProt P03372). The assay is described as follows: qHTS assay to identify small molecule agonists of the estrogen receptor alpha (ER-alpha) signaling pathway (AID 743075; calls by dose curve;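 note: HEK293 GripTite cells with ER-alpha and UAS-driven beta-lactamase reporter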).
Sequence of Estrogen receptor (Homo sapiens) (P03372 whole entry, looked up): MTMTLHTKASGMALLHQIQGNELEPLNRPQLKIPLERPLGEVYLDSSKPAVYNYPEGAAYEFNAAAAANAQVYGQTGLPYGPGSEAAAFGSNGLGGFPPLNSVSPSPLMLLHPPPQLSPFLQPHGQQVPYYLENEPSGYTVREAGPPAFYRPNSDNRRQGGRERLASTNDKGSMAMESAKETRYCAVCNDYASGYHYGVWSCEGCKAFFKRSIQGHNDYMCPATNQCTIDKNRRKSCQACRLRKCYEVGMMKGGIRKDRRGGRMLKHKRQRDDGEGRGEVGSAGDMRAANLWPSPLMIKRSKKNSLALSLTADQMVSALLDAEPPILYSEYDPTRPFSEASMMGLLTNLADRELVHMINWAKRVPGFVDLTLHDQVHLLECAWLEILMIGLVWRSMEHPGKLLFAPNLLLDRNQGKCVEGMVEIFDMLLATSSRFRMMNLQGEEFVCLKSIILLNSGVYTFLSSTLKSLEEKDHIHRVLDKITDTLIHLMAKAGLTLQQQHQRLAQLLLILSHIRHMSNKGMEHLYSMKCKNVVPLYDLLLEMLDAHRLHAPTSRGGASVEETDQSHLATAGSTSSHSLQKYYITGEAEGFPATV
For assay [15] the target is unchanged. The assay is described as follows: qHTS assay to identify small molecule agonists of the estrogen receptor alpha (ER-alpha) signaling pathway using the BG1 cell line (AID 743079). Note: nearly all actives have a fitted effect of over 20% in size. Note: potency is the fitted concentration of half-maximal effect.
A short description of assay [16]: qHTS assay to identify small molecule antagonists of the estrogen receptor alpha (ER-alpha) signaling pathway using the BG1 cell line (AID 743080; calls by dose curve;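 note: BG1 cells stimulated with 17beta-estradiol alongside compound; series mostly up to about 70 µM; nearly all actives have a fitted effect of over 25% in size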). In outline: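 Readout is ONE-Glo luminescence, taken 30 min at room temperature after reagent addition, preceded by a CellTiter-Fluor viability read; BG1-Luc-4E2 cells had received compound and 17beta-estradiol for 21.5 h at 37 C.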

A short description of assay [17]: qHTS assay to identify small molecule antagonists of the estrogen receptor alpha (ER-alpha) signaling pathway using the BG1 cell line - cell viability counter screen (AID 743081).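 Note: compound given together with 17beta-estradiol as the ER stimulus; series mostly up to about 70 µM; nearly all actives have a fitted effect of over 45% in size.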
For assay [18], the target named is Aromatase (Homo sapiens) (UniProt P11511). The experiment in a line: qHTS assay to identify aromatase inhibitors (AID 743083). Note: series mostly up to about 70 µM; nearly all actives have a fitted effect of over 55% in size.
Sequence of Aromatase (Homo sapiens) (P11511 whole entry, looked up): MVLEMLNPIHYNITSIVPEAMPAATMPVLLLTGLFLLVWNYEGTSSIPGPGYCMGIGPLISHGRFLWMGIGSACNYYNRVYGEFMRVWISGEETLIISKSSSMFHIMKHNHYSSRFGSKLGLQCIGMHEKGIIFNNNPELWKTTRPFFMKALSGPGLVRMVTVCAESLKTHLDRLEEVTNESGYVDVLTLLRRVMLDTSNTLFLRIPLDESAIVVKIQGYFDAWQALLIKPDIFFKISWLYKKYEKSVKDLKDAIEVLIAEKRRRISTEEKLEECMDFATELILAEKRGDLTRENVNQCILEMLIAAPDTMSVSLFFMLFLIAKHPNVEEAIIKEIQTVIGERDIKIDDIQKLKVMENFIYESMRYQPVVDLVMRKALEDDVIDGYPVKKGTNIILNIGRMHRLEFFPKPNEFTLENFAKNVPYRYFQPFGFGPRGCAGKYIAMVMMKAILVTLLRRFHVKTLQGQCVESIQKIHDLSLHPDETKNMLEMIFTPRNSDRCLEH
Assay [19] concerns the target Androgen receptor (Homo sapiens) (UniProt P10275). The assay is described as follows: qHTS assay to identify small molecule antagonists of the androgen receptor (AR) signaling pathway (AID 743035; active = well fitted inhibition curve with a large enough effect in the signal ratio in the repeat runs, not every such curve was filed as active; the % refers to the signal ratio). In short, it runs like this:
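Steps: seed AR-UAS-bla GripTite HEK293 cells, incubate 4 h at 37C; pin in test compound, then add agonist R1881; incubate 16 h at 37C; add LiveBLAzer B/G FRET substrate, 2 h at room temperature; read fluorescence.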

The nature of assay [20]: qHTS assay to identify small molecule antagonists of the thyroid receptor (TR) signaling pathway (AID 743065). Note: nearly all actives have a fitted effect of over 55% in size. Note: potency is the fitted concentration of half-maximal effect. In outline:
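GH3.TRE-Luc rat pituitary cells carrying two TR response elements driving luciferase were plated for 4 h, given compound plus 1 nM T3 (final), and incubated 23.5 h at 37 C. ONE-Glo luminescence measured reporter inhibition; CellTiter-Fluor fluorescence tracked cytotoxicity.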

Each structure is given as a SMILES string. Results filed as inconclusive are left out. The source made the active and inactive calls. Unless noted, calls come from the whole dose curve; as a rule, active = well fitted curve in the direction sought with a large enough effect in the repeat runs; inconclusive = weak or mixed curves; inactive = no such curve, though single readings can be large; an effect the other way counts as inactive or inconclusive.

Sequence of Androgen receptor (Homo sapiens) (P10275 whole entry, looked up): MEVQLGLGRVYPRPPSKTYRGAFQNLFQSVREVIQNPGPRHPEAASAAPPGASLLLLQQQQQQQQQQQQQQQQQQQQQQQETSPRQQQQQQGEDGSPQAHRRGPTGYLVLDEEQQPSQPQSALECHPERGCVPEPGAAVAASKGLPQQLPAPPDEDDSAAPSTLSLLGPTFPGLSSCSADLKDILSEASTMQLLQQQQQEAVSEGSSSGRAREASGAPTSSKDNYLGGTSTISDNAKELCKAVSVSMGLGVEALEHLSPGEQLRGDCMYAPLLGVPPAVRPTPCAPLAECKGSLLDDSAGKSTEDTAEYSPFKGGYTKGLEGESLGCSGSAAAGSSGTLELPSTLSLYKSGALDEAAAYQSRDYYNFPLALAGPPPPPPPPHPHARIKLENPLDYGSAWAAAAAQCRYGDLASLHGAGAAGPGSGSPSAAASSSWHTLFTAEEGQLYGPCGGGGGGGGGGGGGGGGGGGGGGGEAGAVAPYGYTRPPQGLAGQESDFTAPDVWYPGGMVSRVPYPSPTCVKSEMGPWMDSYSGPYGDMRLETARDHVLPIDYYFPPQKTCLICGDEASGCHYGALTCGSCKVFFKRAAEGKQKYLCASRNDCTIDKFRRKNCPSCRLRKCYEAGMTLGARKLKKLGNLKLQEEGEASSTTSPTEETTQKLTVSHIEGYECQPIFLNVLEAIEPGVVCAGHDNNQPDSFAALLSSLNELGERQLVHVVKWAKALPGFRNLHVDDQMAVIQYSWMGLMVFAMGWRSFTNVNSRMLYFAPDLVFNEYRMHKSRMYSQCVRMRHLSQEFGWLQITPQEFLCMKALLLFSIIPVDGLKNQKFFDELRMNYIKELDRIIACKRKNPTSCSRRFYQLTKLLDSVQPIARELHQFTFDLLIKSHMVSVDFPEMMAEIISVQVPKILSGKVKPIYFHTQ

Turning to `Cl/C=C\C[N+]12CN3CN(CN(C3)C1)C2`, the Potency entry in [1], in assay [5], in assay [7], in assay [8], in [9] and in [10] was “inactive” each time. Further, the Potency entry in assay [11], in assay [12], in assay [13], in [14], in assay [15] and in assay [16] was “inactive” each time. For the same compound, the Potency result in assay [17] is “inactive”. Also, the Potency was 48.6 µM (active) in assay [2], 30.6 µM (active) in assay [3] and 43.3 µM (active) in assay [4]. Further, the compound was called inactive in assay [6].

With `Cc1ccccc1C(=O)Nc1cccc(OC(C)C)c1`, the Potency result in assay [1], in assay [5], in assay [7], in assay [8], in assay [9] and in assay [10] was “inactive” in each case. Further, the Potency entry in assay [11], in [12], in [13], in assay [14], in [15] and in assay [16] was “inactive” in each case. For the same compound, the Potency entry in assay [17] and in assay [18] was “inactive” each time. The Potency in assay [2] was 48.6 µM (active); in assay [3] it was 30.6 µM (active); in [4], 48.6 µM (active).

For `O=NN1CCCCCC1`, the Potency entry in assay [1], in [2], in assay [3], in assay [4], in [5] and in [19] was “inactive” throughout. For the same compound, the Potency result in [7], in [8], in [9], in assay [10], in assay [20] and in [11] was “inactive” in each case. For the same compound, the Potency entry in assay [12], in assay [13], in assay [14], in assay [15], in [16] and in [17] was “inactive” in each case. In addition, the Potency entry in assay [18] is “inactive”. In addition, the result in assay [6] was inactive.

Regarding `CCCN(CCCl)c1c([N+](=O)[O-])cc(C(F)(F)F)cc1[N+](=O)[O-]`, the Potency entry in assay [1], in [2], in assay [3], in assay [4], in assay [5] and in assay [8] was “inactive” each time. The Potency entry in assay [10], in assay [20], in assay [11], in assay [12], in assay [13] and in [14] was “inactive” each time. For the same compound, the Potency entry in [15], in [16], in [17] and in assay [18] was “inactive” in each case.

For `C=CC(=O)OCC(C)C`, the Potency result in assay [1], in assay [2], in [3], in [4], in assay [5] and in assay [8] was “inactive” each time. In addition, the Potency result in assay [10], in assay [20], in [11], in assay [12], in assay [13] and in assay [14] was “inactive” throughout. Further, the Potency entry in [15], in [16], in assay [17] and in assay [18] was “inactive” in each case.

As to `CCOP(=S)(OCC)SCSCC`, the Potency result in assay [1], in assay [5], in assay [8], in assay [10], in [20] and in assay [11] was “inactive” in each case. The Potency result in assay [12], in [13], in [14], in assay [16], in [17] and in [18] was “inactive” throughout. The Potency in assay [2] is 54.5 µM (active); in [3], 27.3 µM (active); in [4], 48.6 µM (active); in [15], 30.6 µM (active).

As for `BrCC(Br)C1CCC(Br)C(Br)C1` (centres undefined), the Potency entry in assay [1], in assay [2], in assay [3], in assay [4], in [5] and in assay [19] was “inactive” each time. In addition, the Potency entry in assay [8], in assay [9], in [11], in assay [13], in assay [17] and in assay [18] was “inactive” each time. The outcome in assay [6] was inactive. Besides, the Potency in [7] is 1.36 µM (active); in assay [10], 68.2 µM (active); in [20], 48.3 µM (active).

Turning to `CC(Cl)C(C)Cl` (centres undefined), the Potency entry in [1], in assay [2], in [3], in assay [4], in assay [5] and in [8] was “inactive” each time. The Potency entry in assay [10], in [20], in [11], in assay [12], in assay [13] and in assay [14] was “inactive” throughout. Further, the Potency entry in assay [15], in assay [16], in [17] and in assay [18] was “inactive” each time.
